Source: PubChem BioAssay (NCI)
Compounds without any hit were thinned out: in the full panel of roughly 83,000, 20% have a hit.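 In brief: 96-well plates, 48 h treatment, single concentration, percent growth endpoint.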 Unmarked numbers belong to inactive results. Active and inactive are the calls of the source. How the source made its calls: active means growth percent below 10; inactive means the rest.

Legend:
Assay in all cases: NCI-60 one-dose screen, 48 h (100 = growth as untreated, 0 = no growth, -100 = all killed)
Conditions in all cases: 10 µM
DU-145 prostate = test system: DU-145 prostate
K-562 leukemia = test system: K-562 leukemia
MALME-3M melanoma = test system: MALME-3M melanoma
MDA-MB-231 breast = test system: MDA-MB-231 breast
RXF 393 renal = test system: RXF 393 renal
SF-268 CNS = test system: SF-268 CNS
SF-295 CNS = test system: SF-295 CNS
SF-539 CNS = test system: SF-539 CNS
UACC-257 melanoma = test system: UACC-257 melanoma
M14 melanoma = test system: M14 melanoma
HCT-15 colon = test system: HCT-15 colon
HT29 colon = test system: HT29 colon
SNB-75 CNS = test system: SNB-75 CNS
U251 CNS = test system: U251 CNS
PC-3 prostate = test system: PC-3 prostate
SK-MEL-5 melanoma = test system: SK-MEL-5 melanoma
UACC-62 melanoma = test system: UACC-62 melanoma
LOX IMVI melanoma = test system: LOX IMVI melanoma
SK-MEL-28 melanoma = test system: SK-MEL-28 melanoma
SNB-19 CNS = test system: SNB-19 CNS

SMILES | growth (DU-145 prostate) | growth (K-562 leukemia) | growth (MALME-3M melanoma) | growth (MDA-MB-231 breast) | growth (RXF 393 renal) | growth (SF-268 CNS) | growth (SF-295 CNS) | growth (SF-539 CNS) | growth (UACC-257 melanoma) | growth (M14 melanoma) | growth (HCT-15 colon) | growth (HT29 colon) | growth (SNB-75 CNS) | growth (U251 CNS) | growth (PC-3 prostate) | growth (SK-MEL-5 melanoma) | growth (UACC-62 melanoma) | growth (LOX IMVI melanoma) | growth (SK-MEL-28 melanoma) | growth (SNB-19 CNS) [%]
Cc1nc2scc(-c3ccc(Cl)cc3)n2c(=O)c1CCN1CCOCC1 | 115% | 80.6% | 100% | 78.3% | 118% | 102% | 70.7% | 100% | 108% | 97.8% | 105% | 105% | 84.6% | 96.7% | 87.5% | 94.5% | 85.6% | 97.5% | 102% | –
CC(C)C[C@H](NC(=O)Cn1ccc2ccccc2c1=O)B(O)O | 73.5% | 64% | 39.6% | 88% | 10.3% | 79.6% | 69.5% | 15.9% | 42.1% | 56% | 57.9% | 44.7% | 96.8% | – | 86.9% | – | 49.8% | 50.6% | 48.7% | 76.8
CCc1ccc(Nc2cc(C)nc3nc(C)nn23)cc1 | 29.5% | -24.3% (active) | -90.2% (active) | -58.3% (active) | -66.5% (active) | 37.8% | 33.1% | 0.337% (active) | -84.8% (active) | -93.6% (active) | -3.95% (active) | -76.3% (active) | 29.6% | -98.9% (active) | 1.4% (active) | -97.8% (active) | -99.1% (active) | -98.2% (active) | -98% (active) | –
CN(C)Cc1cccs1 | 111% | 109% | 96.7% | 90.4% | 99.3% | 95.2% | 100% | 96.1% | 96.9% | 94.8% | 106% | 104% | 93.9% | – | 70.3% | – | 95.4% | 93.1% | 102% | 98.9
CCOC(=O)c1sc(Nc2ncccn2)nc1-c1ccccn1 | 92.3% | 108% | 107% | 86.7% | 104% | 80.6% | 84.2% | 99.3% | 100% | 81.9% | 50.8% | 99.6% | 108% | 73.2% | 86.3% | 83.2% | 97.6% | 79.9% | 94.7% | –
Cc1cccc2c1O/C(=C\c1ncc([N+](=O)[O-])n1C)C2=O | -29.7% (active) | 0.421% (active) | -51.5% (active) | -7.78% (active) | -63.7% (active) | -26.4% (active) | -15.2% (active) | -61% (active) | -40.8% (active) | -49.2% (active) | 5.68% (active) | -21% (active) | 8.32% (active) | -17.5% (active) | -22.4% (active) | -92.2% (active) | -66.3% (active) | -39.6% (active) | -17.8% (active) | –
CCCc1c(CC)c(=N)c2ccccc2n1C | 62% | -3.78% (active) | -88.7% (active) | 43.1% | 8.09% (active) | 79.5% | -51.9% (active) | 68.1% | -64.1% (active) | -61.6% (active) | 10.7% | 4.71% (active) | 73.4% | – | – | – | -3.76% (active) | – | -80.8% (active) | 95.1
CC(C)c1[nH]nc2c(NCc3ccc(-c4ccccn4)cc3)nc(SCCN)nc12 | 5.83% (active) | 3.89% (active) | -41.3% (active) | 5.07% (active) | -71.4% (active) | -0.883% (active) | 4.57% (active) | -54.4% (active) | 1.34% (active) | -43.1% (active) | 7.24% (active) | -24.2% (active) | -78.5% (active) | – | -0.489% (active) | -38.6% (active) | -10.2% (active) | -18.5% (active) | -13.8% (active) | 12.2
COc1ccc(C2C=C(c3ccc(OC)c(OC)c3)N=C3SC=CN32)c(Br)c1 (stereo not given) | 82.7% | 8.77% (active) | 88.7% | 78% | 98.5% | 90.4% | 74.9% | 87.1% | 97.3% | 55.9% | 41.9% | 33.7% | 85.5% | – | 48.9% | 63.6% | 68.9% | – | 89.8% | 73
COc1cc(C(=O)n2nc(N)c3c(C)cc(C)nc32)cc(OC)c1OC | 93.3% | 18.2% | 89% | 87.7% | 83.2% | 79.1% | 75.9% | 64.6% | 90.9% | 80.2% | 33.2% | 24% | 57.9% | 72.1% | 81.2% | 73.8% | 80.5% | 54% | 97.6% | –
COc1ccc(C(=O)c2sc3nc(-c4cccs4)ccc3c2N)cc1OC | 81% | 13% | 58.9% | 43.8% | 66.9% | 62.8% | 51.3% | 54.6% | 76.3% | 42.1% | 37.4% | 14% | 52.1% | – | 39% | 24.3% | 59% | – | 59.2% | 71.7
CCOC(=O)CNC(=O)Nc1ccc(Oc2ccc(NC(=O)NCC(=O)OCC)cc2)cc1 | 112% | 105% | 102% | 108% | 91.6% | 104% | 93% | 86.7% | 96.2% | 101% | 99.2% | 107% | 74.4% | – | 86.9% | 97.1% | 92.4% | 91.9% | 91% | 104
COc1cc(Cl)cc(-c2nn(-c3cccc(NC(=O)Nc4cccc(C(F)(F)F)c4)c3)cc2-c2ccncc2)c1 | 15.9% | 7.61% (active) | -16.6% (active) | -9.21% (active) | 11.8% | 27.9% | -7.87% (active) | 17% | -11.7% (active) | 9.99% (active) | 7.83% (active) | 5.75% (active) | 12.5% | 4.59% (active) | -9.92% (active) | 5.3% (active) | -11.5% (active) | 4.64% (active) | 14.1% | –
c1ccc(CNc2nc(Nc3ccc(-c4nc5ccccc5[nH]4)cc3)c3cn[nH]c3n2)cc1 | 25.5% | -17% (active) | -23.5% (active) | -11.1% (active) | -68.3% (active) | 22.1% | -44.5% (active) | 1.69% (active) | -33.3% (active) | -34.6% (active) | 0.22% (active) | -13.9% (active) | 33% | – | 11.8% | -96.4% (active) | -40.9% (active) | -42.1% (active) | -8.67% (active) | 36.3
COc1cc(C2C=C(c3ccc(Cl)cc3)N=C3SC(C)=CN32)cc(OC)c1OC (stereo not given) | 99.9% | 91.1% | 88.7% | 103% | 92.6% | 104% | 82.2% | 99.1% | 101% | 95% | 84.7% | 79.1% | – | 85.1% | 89.2% | 91.9% | 85.5% | 96.8% | 105% | 91.5
COc1ccc(CSc2nc3cc(OC)c(OC)cc3c(=O)n2-c2ccc(OC)cc2OC)cc1 | 97.7% | 87.1% | 82.6% | 75.4% | 75.5% | 86.4% | 89.6% | 96.8% | 93.4% | 97% | 80.6% | – | 90.3% | 85.9% | 55.6% | 80.5% | 80.2% | 83.4% | 102% | 79.6
COc1ccc(-c2nsc3c2NC(=O)CC3c2ccc(Cl)cc2)cc1 (stereo not given) | 98.4% | 66.6% | 78% | 94.9% | 105% | 97.2% | 79.2% | 92.5% | 82.5% | 84.4% | 86.3% | 89.8% | – | 93.3% | 82% | 81.8% | – | 90.4% | 103% | 95.9
